Assay results as given in PubChem BioAssay AID588511 (Johns Hopkins Ion Channel Center, 2011).
Among all 310,000 compounds or so, about 3,600 (1.2%) were called active. This is one part of a sample in which actives are shown more often than they occur.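 How the source made its calls: active means ratio plate-corrected score three or more library SD toward inhibition, starting fluorescence score within five deviations; inactive means the rest.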

The compounds below were run against Anoctamin-1 (Mus musculus) (UniProt Q8BHY3) (assay: TMEM16A chloride channel inhibitors, primary screen, cell-based, HTS (AID 588511;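 on normalized B-score (activity score, 25-100; higher = stronger inhibition): score derived from kinetic fluorescence span divided by baseline fluorescence per well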)). Details: HEK293 TMEM16A/YFP iodide influx fluorescence, ionomycin; at 10 µM.
Sequence of Anoctamin-1 (Mus musculus) (Q8BHY3 whole entry, looked up): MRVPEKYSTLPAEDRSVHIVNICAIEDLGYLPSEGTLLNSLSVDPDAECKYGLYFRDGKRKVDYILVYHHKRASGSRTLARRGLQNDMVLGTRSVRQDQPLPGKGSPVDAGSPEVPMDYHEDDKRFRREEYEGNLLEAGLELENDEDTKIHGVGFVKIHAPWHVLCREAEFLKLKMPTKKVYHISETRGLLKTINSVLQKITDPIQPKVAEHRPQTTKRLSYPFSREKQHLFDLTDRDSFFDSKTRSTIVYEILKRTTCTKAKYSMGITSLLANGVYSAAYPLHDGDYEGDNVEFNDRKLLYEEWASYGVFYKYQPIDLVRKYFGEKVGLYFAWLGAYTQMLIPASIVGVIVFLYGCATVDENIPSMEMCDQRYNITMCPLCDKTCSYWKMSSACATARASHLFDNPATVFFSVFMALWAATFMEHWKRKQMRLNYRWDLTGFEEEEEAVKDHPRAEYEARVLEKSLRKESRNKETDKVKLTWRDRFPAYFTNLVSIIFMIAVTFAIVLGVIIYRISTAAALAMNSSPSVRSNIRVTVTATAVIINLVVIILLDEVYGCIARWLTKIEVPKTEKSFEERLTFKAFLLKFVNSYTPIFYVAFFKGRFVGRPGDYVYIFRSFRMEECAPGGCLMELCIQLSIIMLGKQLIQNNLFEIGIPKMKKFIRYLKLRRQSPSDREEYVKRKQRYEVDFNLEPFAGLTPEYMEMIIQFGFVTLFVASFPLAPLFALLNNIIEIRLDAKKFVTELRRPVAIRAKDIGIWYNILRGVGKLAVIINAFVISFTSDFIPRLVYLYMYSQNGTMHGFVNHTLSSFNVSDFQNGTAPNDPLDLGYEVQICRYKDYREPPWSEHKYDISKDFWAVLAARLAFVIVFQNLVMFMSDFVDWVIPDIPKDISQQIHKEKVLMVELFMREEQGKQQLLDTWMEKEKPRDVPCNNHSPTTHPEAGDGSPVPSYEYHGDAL

SMILES	normalized B-score (activity score, 25-100; higher = stronger inhibition)
O=C(NC(=S)Nc1ccc(S(=O)(=O)N2CCOCC2)cc1)c1ccccc1[N+](=O)[O-]	inactive
CCCn1nnnc1NCc1ccc(OC)cc1	inactive
COC(=O)c1ccc(CSc2ccccc2C)o1	inactive
O=C(Nc1cc(-c2ccccc2)nn1-c1ccccc1F)c1ccc([N+](=O)[O-])cc1	inactive
CCN(CC)S(=O)(=O)c1ccc(Cl)c(NC(=O)c2ccncc2)c1	inactive
O=C(COC(=O)[C@H](Cc1ccccc1)NC(=O)c1cccs1)Nc1cc(F)ccc1F	inactive
O=C(CC1SCCNC1=O)Nc1ccc(Cl)c(Cl)c1 (centres undefined)	inactive
O=C(C1CCCO1)N1CCN(S(=O)(=O)c2ccc(Br)cc2)CC1 (centres undefined)	inactive
COC(=O)[C@@H]1CC(O)CN1C(=O)C12CC3CC(CC(C3)C1)C2 (some centres undefined)	inactive
N#Cc1c(-c2ccccc2)nc(SCc2ccc([N+](=O)[O-])cc2)[nH]c1=O	inactive
Cc1cc(C)cc(NS(=O)(=O)c2ccc(F)cc2)c1	inactive
Cc1ccccc1OCC(=O)NNC(=O)c1cc(S(=O)(=O)N(C)C)ccc1N1CCCC1	inactive
COC(=O)[C@@H]1C[C@@]2(O)[C@H](O)[C@H](O)[C@H](O)C[C@H]2N1Cc1ccc(C(C)(C)C)cc1	inactive
O=C(Cc1cccs1)NCc1cccc(C(F)(F)F)c1	inactive
Cc1oc2nc(SCC(=O)NCc3cccnc3)nc(N)c2c1C	100 (active)
C=CCn1c(CNS(=O)(=O)c2ccc(Br)cc2)nnc1SC	inactive
Cc1cc([N+](=O)[O-])ccc1NC1CCCC1	inactive
O=C(Nc1ccc(S(=O)(=O)N2CCCCC2)cc1)C1CC(=O)N(c2ccc(F)cc2)C1 (centres undefined)	inactive
COc1ccc(OC)c(C2C3=C(N=c4s/c(=C\c5cccc(O)c5)c(=O)n42)c2ccccc2CC3)c1 (centres undefined)	inactive
CCCCn1c(N)c(N(CC(C)C)C(=O)CN(C)S(=O)(=O)c2ccc(F)cc2)c(=O)[nH]c1=O	inactive
COc1cccc(CNS(=O)(=O)c2ccc3c(c2)CC(C)N3C(=O)C2CCC2)c1 (centres undefined)	100 (active)
C=CCNC(=O)C1CC2c3ccccc3C1c1ccccc12 (centres undefined)	inactive
O=C(CSC(=S)N1CCCCC1)c1c(F)cccc1F	inactive
O=C(O)Cc1csc(NC(=O)CSc2nnnn2-c2ccc(O)cc2)n1	inactive
CC(C)CC(CCc1ccccc1)OS(N)(=O)=O (centres undefined)	inactive
CC(=O)c1ccccc1OCc1ccc(C(=O)c2ccccc2)cc1	25 (active)

SMILES	normalized B-score (activity score, 25-100; higher = stronger inhibition)
NC(=O)c1ccc(Nc2ccc3c(c2)CCC3)c([N+](=O)[O-])c1	inactive
Cc1c(CN2CC[C@@H](N3CCN(c4ccccn4)CC3)[C@H](O)C2)[nH]c2ccc(F)cc12	inactive
CCCc1cc(=O)[nH]c(SCC(=O)c2c(N)n(CC(C)C)c(=O)n(C)c2=O)n1	inactive
Cc1ccc(-c2noc(CSc3nnc(-c4ccccc4)n3C)n2)cc1	inactive
CN(c1cccc(NC(=O)c2ccc(CN3CCc4ccccc4C3)cc2)c1)S(C)(=O)=O	25 (active)
FC(F)(F)c1cccc(NC(=S)Nc2cccc(Cl)c2)c1	100 (active)
COc1ccc(-c2csc(NC(=O)COC(=O)Cc3ccc(Cl)cc3Cl)n2)cc1	inactive
C=C(C)Cn1c(C)cc(C)c(S(=O)(=O)c2ccccc2C)c1=O	100 (active)
CCCOc1ccc(Cc2c(O)nc(SC)[nH]c2=O)cc1C	inactive
Cn1c(=O)cc(OCCCC(=O)N2CCN(Cc3ccc4c(c3)OCO4)CC2)c2ccccc21	inactive
CN(C)CCCN(C(=O)c1ccc(S(=O)(=O)N2CCCc3ccccc32)cc1)c1nc2ccc(F)cc2s1	inactive
O=C(NCCN1CCOCC1)c1ccc2c(c1)N(Cc1ccc(Cl)cc1)CCS2	inactive
Cc1ccc(OCc2nc(C#N)c(N3CCCC3)o2)cc1	inactive
CC(=O)N1CCCc2cc(S(=O)(=O)N3CCCC(C(=O)NCc4ccc(Cl)cc4)C3)ccc21 (centres undefined)	inactive
CCc1c(C)nc(SCC(=O)NC2CCCC2)[nH]c1=O	inactive
CCCOc1cccc(C(=O)NCCCNC(=O)c2cccnc2)c1	inactive
Cc1cccc(C(=O)Nc2ccc(Oc3cnccn3)cc2)c1	inactive
O=C(Nc1ccccc1C(=O)NCC1CCCO1)c1ccccc1F (centres undefined)	inactive
Cc1nc(SCC(=O)N2CC(=O)Nc3ccccc32)c2c(C)c(C)sc2n1	inactive
O=C(NCCc1ccc(Cl)cc1Cl)c1cc([N+](=O)[O-])c[nH]c1=O	100 (active)
O=C(CN1C(=O)C2C3C=CC(C3)C2C1=O)Nc1nc(-c2ccccn2)cs1 (centres undefined)	inactive
COc1ccc(C(C#N)N2N=C(C)CC2(C)C)cc1 (centres undefined)	inactive
CCC(=O)Nc1ccc2nc(C)n(Cc3ccccc3Cl)c(=O)c2c1	100 (active)
Fc1cc(F)c2nc(N3CCOCC3)sc2c1	inactive
Cc1nc2ccccc2cc1OCc1ccc(F)cc1	25 (active)
O=C(CCS(=O)(=O)c1ccc2c(c1)NC(=O)CS2)NCc1ccccc1Cl	inactive

SMILES	normalized B-score (activity score, 25-100; higher = stronger inhibition)
O=C(NNC(=S)NCc1ccco1)C(c1ccccc1)c1ccccc1	inactive
Cc1cccc(C)c1N1C(=O)CN(Cc2ccccc2)C1=S	inactive
Cc1ccc(NC(=O)CSc2nn3c(=O)c(C)nnc3s2)cc1Cl	inactive
CC(C)NC(=O)/C(C#N)=C\c1ccc(N(C)C)c(Br)c1	inactive
CC(=O)Nc1ccc(NC(=O)[C@@H](NC(=O)c2cccc(C)c2)C(C)C)cc1	inactive
CS(=O)(=O)N1CCN=C1SCc1ccc(F)cc1	inactive
O=[N+]([O-])c1cc(Cl)cc(/C=N/NC(=S)Nc2cc(S(=O)(=O)N3CCOCC3)ccc2Cl)c1O	100 (active)
CCOC(=O)C1Nc2ccc(C(F)(F)F)cc2C2C=CCC12 (centres undefined)	inactive
O=C(Nc1ccc(C(=O)NCc2ccccc2Cl)cc1)C1=CSCCO1	inactive
Cc1nc(C)c(-c2csc(NCCc3ccccc3)n2)s1	100 (active)
CC(C)COc1ccc(C(=O)OCC(=O)NCCC2=CCCCC2)cc1	inactive
Cc1ccc(/C=C2/SC(=S)N(CCC(=O)NCCCN3CCOCC3)C2=O)cc1	inactive
CC(C)C(=O)Nc1cccc(NC(=S)NC(=O)C(c2ccccc2)c2ccccc2)c1	inactive
COC(C(=O)Nc1ccc(C(C)=O)cc1)c1ccccc1 (centres undefined)	inactive
C#CCOCCOCCOCCNc1nc(N2CCN(C(=O)CCCCCCCCCCNC(=O)[C@H](CCCCN)n3cc(C)nn3)CC2)nc(N2CCN(C(=O)CCCCCCCCCCNC(=O)[C@H](CO)n3cc(CCCSC)nn3)CC2)n1	100 (active)
COc1ccc(CCC(=O)c2ccc(OC)cc2)cc1	100 (active)
CC(C)C[C@@H](COc1ccccc1)N1CCN(CC(C)C)CCC1=O	inactive
O=C(Nc1ncc([N+](=O)[O-])s1)C1COc2ccccc2O1 (centres undefined)	25 (active)
Cc1ccc(NC(=O)C2CC2c2ccccc2)cc1 (centres undefined)	inactive
CCSc1nsc(NC(=O)Nc2cccc(C(C)=O)c2)n1	inactive
O=C(CCCN1C(=O)/C(=C\c2ccccc2)SC1=S)Nc1ccccc1O	inactive
Cc1cccc(-n2c(=O)c3c(C)c(C)sc3n(CC(N)=O)c2=O)c1	inactive
Cc1ccc(SCC(=O)Nc2ccc3c(c2)OCCO3)cc1	inactive
COC(=O)c1ccc(COC(=O)C2CCN(S(=O)(=O)c3c(Cl)cccc3Cl)CC2)o1	inactive
Fc1ccc(-c2nnc(CSc3nnc(-c4ccc5c(c4)OCO5)o3)o2)cc1	inactive
Cc1ccc(N2C(=O)S/C(=C/c3cn(C)c4ccccc34)C2=O)cc1	25 (active)

SMILES	normalized B-score (activity score, 25-100; higher = stronger inhibition)
CC(C)(C)c1cc(NC(=O)NN2CCOCC2)nn1-c1c(Cl)cc(Cl)cc1Cl	inactive
CN(C)C(=O)CCC(=O)N1CCCCC1C(=O)Nc1ccc(Oc2ccccc2F)cc1 (centres undefined)	inactive
COc1ccc(-c2nn(C)c(=O)c3ccccc23)cc1NC(=O)COc1ccccc1	inactive
O=C(N/N=C/c1cccc(OCc2ccccc2)c1)c1ccc(Br)o1	inactive
CC1Cc2ccccc2N1C(=O)CSc1nnc(C2CC2)n1C (centres undefined)	inactive
Fc1ccccc1CNC(=S)Nc1ccc(Cl)cc1	inactive
Cc1ccc(-c2nn(-c3ccc(F)cc3)cc2C(=O)NCC(c2cccs2)N2CCOCC2)cc1 (centres undefined)	inactive
Cc1ccc(N2CC(C(=O)Nc3ccc(S(=O)(=O)N4CCCC4)cc3)CC2=O)cc1C (centres undefined)	inactive
CCOc1ccc(S(=O)(=O)N2CCN(C(=S)NCC3CCCO3)CC2)cc1 (centres undefined)	inactive
O=C(c1cc(COc2ccc(F)c(F)c2)on1)N1CCOCC1	inactive
Cc1ccc(CN2CCN(Cc3ccc(OCCO)cc3)CC2CCO)o1 (centres undefined)	inactive
CCCOc1ccccc1C1CC(=O)Nc2cc3c(cc21)OCO3 (centres undefined)	25 (active)
COc1ccc(NC(=O)c2ccccc2[N+](=O)[O-])cc1OC	inactive
O=C1CC(C(F)(F)C(F)(F)C(F)(F)C(F)(F)F)=Nc2ccccc2N1	inactive
Cc1cccc(CSc2nc3c(c(=O)n2C)SCC3)c1	25 (active)
CC1CCCCC1NC(=O)CN1CCC(O)(c2ccc3c(c2)OCO3)CC1 (centres undefined)	inactive
O=C1c2ccccc2C(Nc2ccc3c(c2)OCCO3)N1Cc1ccco1 (centres undefined)	100 (active)
CNC(=O)c1[nH]cnc1C(=O)N[C@@H](CC(C)C)C(=O)OC(C)(C)C	inactive
COc1ccc(Cl)cc1NC(=O)CCS(=O)(=O)c1cc2c(cc1C)NC(=O)CO2	100 (active)
COC(=O)c1cc(NC(=O)c2cc(C(C)(C)C)nn2Cc2cccc(C)c2)ccc1N1CCOCC1	inactive
Oc1ccccc1N1CCN(c2ncnc3sc(-c4ccccc4)cc23)CC1	inactive
O=C(/C=C/c1ccco1)NC(=S)N1CCCCC1	inactive
O=C(NC(Nc1nc2ccc([N+](=O)[O-])cc2s1)(C(F)(F)F)C(F)(F)F)c1ccccc1	100 (active)
COc1ccccc1Oc1ccc(S(=O)(=O)Nc2cccnc2)cc1	inactive
COc1ccc(/C=C(\C#N)c2c[nH]c3ccccc23)cc1	inactive
O=C(CNC(=O)c1ccccc1)Oc1ccc([N+](=O)[O-])cc1	inactive
